Laboratory results: PubChem BioAssay (NCI)
The panel holds about 79,000 compounds, 15% with a hit somewhere; the sample as a whole holds those more often. Unmarked numbers belong to inactive results. Activity calls are given as the source filed them. Rule as the data show it: active = growth inhibition above about 70%; inactive = the rest. Where a SMILES comes first, the peptide text is derived from it. The star is where a group is joined. Cbz = O=C(OCc1ccccc1)*; CH2Cl = ClC*

What was measured:
[1] = NCI Yeast Anticancer Drug Screen. Data for the rad50 strain (AID 155);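 also: 0% = growth of vehicle-only cultures of the same strain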; conditions: S. cerevisiae rad50 strain growth inhibition, active compounds read high
How it was run: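 Compounds were tested on a yeast strain with an engineered DNA damage repair alteration; the reported value is growth inhibition normalised to vehicle treatment.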

[2] = NCI Yeast Anticancer Drug Screen. Data for the mec2-1 strain (AID 157); conditions: S. cerevisiae mec2-1 strain, active compounds read high
How it was run: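 Using mec2-1 yeast: add compound, measure growth, express inhibition versus vehicle-treated cultures.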

[3] = NCI Yeast Anticancer Drug Screen. Data for the sgs1 mgt1 strain (AID 161);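 also: 0% = growth of cultures given vehicle only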; conditions: S. cerevisiae sgs1 mgt1 strain, active compounds read high
How it was run: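 Percent growth inhibition was derived by comparing compound-exposed mutant yeast with vehicle-exposed cultures. The strain carries alterations in DNA damage repair.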

[4] = NCI Yeast Anticancer Drug Screen. Data for the cln2 rad14 strain (AID 165);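 also: 0% = growth equal to vehicle treated cultures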; conditions: S. cerevisiae cln2 rad14 strain, active compounds read high
How it was run: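 Yeast strain cln2 rad14, bearing defects in cell cycle control and DNA repair, serves as the test system; values reflect growth inhibition compared with vehicle.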

[5] = NCI Yeast Anticancer Drug Screen. Data for the bub3 strain (AID 167); conditions: S. cerevisiae bub3 mutant strain, active compounds read high
How it was run: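 Growth of a checkpoint-deficient yeast mutant is measured after compound exposure. Values represent inhibition relative to vehicle.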

[6] = NCI Yeast Anticancer Drug Screen. Data for the mlh1 rad18 strain (AID 175); conditions: S. cerevisiae mlh1 rad18 strain growth inhibition, active compounds read high
How it was run: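 Steps: expose repair-defective yeast to compound; measure growth; express inhibition against vehicle-treated controls.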

[7] = at 5.0 µM (retest, dose inferred, filed as 0.5)
[8] = at 50.0 µM (retest, dose inferred, filed as 5.0)

| Structure (SMILES) | growth inhibition [1, 7] | growth inhibition [1, 8] | growth inhibition ([1]; at 50.0 µM) | growth inhibition [2, 7] | growth inhibition [2, 8] | growth inhibition ([2]; at 50.0 µM) | growth inhibition [3, 7] | growth inhibition [3, 8] | growth inhibition ([3]; at 50.0 µM) | growth inhibition [4, 7] | growth inhibition [4, 8] | growth inhibition ([4]; at 50.0 µM) | growth inhibition [5, 7] | growth inhibition [5, 8] | growth inhibition ([5]; at 50.0 µM) | growth inhibition [6, 7] | growth inhibition [6, 8] | growth inhibition ([6]; at 50.0 µM) |
| --- | --- | --- | --- | --- | --- | --- | --- | --- | --- | --- | --- | --- | --- | --- | --- | --- | --- | --- |
| O=C(Nc1ccc(C(F)(F)F)cc1[N+](=O)[O-])C(=O)C(C(=O)c1ccc2ccccc2c1)C1OC(=O)c2ccccc21 (stereo not given) | 26% | 26% | 2.05% | 10% | 10% | 4.85% | 8% | 8% | 13.9% | 15% | 15% | -28.6% | 9% | 9% | 22.7% | 10% | 10% | 10.2% |
| O=NNc1ccc2cc3ccc(NN=O)cc3nc2c1 | 16% | 25% | 43.2% | 6% | 26% | -11.1% | 7% | 24% | 52.5% | 11% | 24% | 27.7% | 9% | 14% | 34.6% | 15% | 31% | 52.7% |
| CCCCCCCCCCCC[N+](C)(CCS(=O)(=O)[O-])Cc1ccccc1 (stereo not given) | -1% | 51% | 98.2% (active) | 6% | 74% (active) | 99.2% (active) | 1% | 36% | 41.9% | 2% | 66% | 77.5% (active) | -2% | 61% | 72.1% (active) | -2% | 97% (active) | 99.2% (active) |
| CC(O)c1c2c(cc3c1CC1(C3)Cc3cc4c(c(C(C)O)c3C1)CCC4)CCC2 (stereo not given) | -18% | 98% (active) | 71.1% (active) | -6% | 97% (active) | 81.4% (active) | -34% | 97% (active) | 85.9% (active) | 1% | 97% (active) | 86.7% (active) | -50% | 97% (active) | 87.2% (active) | -17% | 97% (active) | 88.3% (active) |
| O=C(CC(=O)c1ccccc1)CC(=O)c1cccc(Cl)c1 | -1% | 87% (active) | 81.1% (active) | 5% | 89% (active) | 65% | -1% | 87% (active) | 76.2% (active) | -9% | 77% (active) | 18.4% | 8% | 94% (active) | 78.5% (active) | 4% | 93% (active) | 85.2% (active) |
| O=C1C=CC(=O)N1c1cccc([N+](=O)[O-])c1 | 78% (active) | 99% (active) | 99.6% (active) | 95% (active) | 100% (active) | 99.7% (active) | 93% (active) | 99% (active) | 99.5% (active) | 84% (active) | 99% (active) | 99.7% (active) | 99% (active) | 99% (active) | 99.3% (active) | 91% (active) | 99% (active) | 99.5% (active) |
| COc1cc(NCC(C)(O)CN2CCC(C)CC2C)c2ncccc2c1 (stereo not given) | 14% | 57% | 83.2% (active) | 14% | 47% | 50.1% | 20% | 61% | 77% (active) | 13% | 52% | 79.4% (active) | 7% | 54% | 80.7% (active) | 0% | 58% | 83.7% (active) |
| CC(C)CC(NC(=O)OCc1ccccc1)C(=O)NC(Cc1ccccc1)C(=O)CCl (stereo not drawn) (Cbz-Leu-Phe-CH2Cl; configuration not given here) | 43% | 62% | 28.9% | 48% | 86% (active) | 58.5% | 27% | 46% | 53.8% | 16% | 52% | -8.15% | 51% | 77% (active) | 87.5% (active) | 46% | 74% (active) | 54.9% |
| O=c1c2cccc3cccc(c4oc5c6cccc7cccc(c(=O)c5c14)c76)c32 | 16% | 92% (active) | 95.5% (active) | 13% | 97% (active) | 88.5% (active) | 15% | 97% (active) | 97.2% (active) | 13% | 88% (active) | 93.9% (active) | 37% | 94% (active) | 96.3% (active) | 17% | 97% (active) | 98.9% (active) |
| C=CC1(C)CCC2C(=CCC3C(C)(C(=O)O)CCCC23C)C1 (stereo not given) (tested in a mixture with another compound) | -5% | 61% | 65.1% | 0% | 87% (active) | 74.2% (active) | -5% | 59% | 32.4% | -28% | 66% | 76.8% (active) | -17% | 66% | 64.2% | 6% | 84% (active) | 72% (active) |
